NPR1 antag = blocks ANP-stimulated signaling of human Npr1 receptor | P16066 | 76,000 compounds, 1.6% hits | Potency, µM (titrated, usually from 46.3 µM), inactives show top-dose activity change, negative = inhibition, most hits filed as inhibitors | HEK293 hNpr1 GloSensor cGMP, ANP-stimulated luminescence | AID 1347048; calls by dose curve; further: nearly all actives have a fitted effect of over 60% in size
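Compound pre-incubated 30 min at room temperature on GloSensor-loaded HEK293 cells stably carrying hNpr1 and the pGS-40F cGMP biosensor. Stimulation uses hNppA at 0.1 nM final; luminescence is taken at baseline and 20 min post-agonist.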
Luciferase inh = Photinus pyralis luciferase inhibition; 76,000 compounds, 2.5% hits; purified P. pyralis luciferase, luminescence, biochemical; AID 1347043; P08659; Potency, µM (titrated, usually from 115 µM), most hits filed as inhibitors; further: nearly all actives have a fitted effect of over 65% in size
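Purified P. pyralis luciferase (10nM final) in 50mM Tris acetate pH 7.5, 10mM Mg acetate, 0.01% Tween-20, 0.05% BSA with 10uM D-luciferin and 10uM ATP. Compounds titrated qHTS. Luminescence imaged on CCD.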
HEK cytotox = kills HEK 293 cells; Potency, µM (doses to about 115 µM), for the others: at the highest dose activity change, negative = cytotoxicity, usual class: inhibitors; 94,000 compounds, 6.6% hits; AID 1345083; HEK 293 viability, ATP luminescence (CellTiter-Glo), 48-72 h; further: nearly all actives have a fitted effect of over 60% in size
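HEK 293 cells seeded at 250 cells/well were exposed to compound for 48 or 72 hr at 37 degree Celsius. Viability taken as ATP content by CellTiter-Glo luminescence.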
NIH3T3 tox = kills NIH 3T3 cells; 94,000 compounds, 4.3% hits; Potency, µM (series often up to 96.7 µM), for inactives: at the top dose activity change, negative = cytotoxicity, hits mostly inhibitors; NIH 3T3 viability, CellTiter-Glo ATP luminescence, 48-72 h; further: nearly all actives have a fitted effect of over 55% in size
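NIH 3T3 cells at 400 cells/well received 23 nL of compound by pintool and were incubated 48 or 72 h at 37 °C. Viability was read as ATP-coupled CellTiter-Glo luminescence.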
* marks the source's active call; other numbers are inactive results; i = inactive; ? = inconclusive; nt = not tested or not shown; [ ] = another dose, or the depositor's remark. An excerpt weighted towards active compounds, which were near 11% of everything screened. Unless noted, the call rests on the fitted dose curve; in most records, active means well fitted curve in the direction sought with a large enough effect; inconclusive means small, poorly fitted or top-dose-only effect, or another doubt; inactive means no such curve, though single readings can be large; an effect the other way counts as inactive or inconclusive. On the % scale 0 is the no-effect control and ±100 the full control effect; potency means the concentration at half of the fitted maximal effect.

SMILES	NPR1 antag	Luciferase inh	HEK cytotox	NIH3T3 tox
O=C(COc1ccccc1)NC1CCCc2c1[nH]c1ccccc21 (stereo not drawn)	-4%	i	?	?
COc1ccc(N2C(=O)CSC23CCN(C(=O)Nc2ccc([N+](=O)[O-])cc2)CC3)cc1	-4%	i	25µM*	?
Oc1ccc(-c2cc3c(cn2)CN(Cc2ccccc2)CCN3)cc1F	-2%[70.6 µM]	25µM*	?	?
CN(C)C[C@@H]1CN(S(C)(=O)=O)C[C@H]1NC(=O)c1c(F)cccc1Cl	1%	40µM*	i	1%
O=C1NCc2ccccc2CC12CCN(Cc1ccc(CO)o1)CC2	nt	nt	1%	-6%
N#Cc1cccc(-c2ccnc(N[C@H]3CO[C@H]4[C@@H]3OC[C@H]4OC(=O)Nc3cccc4ccccc34)n2)c1	-29%	i	22µM*	?
Cc1cc(C)cc(-c2ccc(CN3CCCC(N[S+](=O)([O-])c4c(C)noc4C)C3)cc2)c1 (stereo not drawn)	nt	nt	25µM*	35µM*
O=C1C(c2ccccc2)CC2(CCN(Cc3cccc(O)c3)CC2)CN1C1CC1 (stereo not drawn)	-11%	i	-7%	-2%
CCCN(C)c1nccnc1OC1CCN(C(=O)c2ccc(OC)cc2)C1 (stereo not drawn)	-15%	40µM*	45µM*	-23%
Cc1noc(C)c1CCC(=O)N1C[C@@H](C)[C@@](C)(O)C1	6%	i	i	5%
Cc1nc(-c2ccc(F)cc2)n(CC(=O)Nc2cc(F)ccc2F)c(=O)c1CCO	-9%	i	?	-15%
O=C(NCc1cccs1)c1nc(-c2cccnc2)c2cnccn12	12%	i	?	?
COCCNC(=O)C1CCCCN1Cc1ccc(-c2cccs2)cc1 (stereo not drawn)	nt	nt	40µM*	?
COc1ccc(NC(=O)c2ccc3nc(-c4ccccn4)oc3c2)cc1	nt	nt	25µM*	-39%
NCc1ccc(-c2cccc(C(F)(F)F)c2)cc1	nt	nt	32µM*	32µM*
Cc1ccc2c(C(=O)NCc3ccccc3C(F)(F)F)cc(NC(=O)C(C)C)cc2n1	-19%	i	?	?
CNC(=O)c1cccc(-c2cnc3[nH]cc(CC(=O)Nc4ccccc4C)c3c2)c1	0%[70.6 µM]	?	?	?
N#Cc1cccc(C(=O)N2CCCCCNC(=O)[C@@H]3CCC[C@@H]32)c1	3%	i	5%	-26%
CC(C)c1cccc(NC(=O)Cn2cccc2-c2nc(-c3ccc4c(c3)OCO4)no2)c1	-3%	i	?	28µM*
CCc1ccc(CN2CCCC23Cc2ccccc2CNC3=O)cc1 (stereo not drawn)	nt	nt	89µM*	?
COC(=O)[C@@H]1Cc2c([nH]c3ccccc23)[C@H]2C[C@H](NC[C@H]3CCCO3)C[C@@H](c3ccccc3F)N21	0%	i	?	35µM*
COc1cccc(OC)c1CN1CC(O)CN(C(=O)COc2ccccc2)CC1=O (stereo not drawn)	nt	nt	-8%	?
O=C(c1cccc(F)c1)N1CCC(n2cc(-c3nc(-c4ccccc4)no3)nn2)C1 (stereo not drawn)	-5%	i	?	?
Fc1ccc(CN2CCC3(CC2)CC(c2cccnc2)=NO3)cc1	-5%[70.6 µM]	i	?	?
O=C(NCc1ccc(F)cc1)C1CCCCN1Cc1ccc(-c2ccsc2)cc1 (stereo not drawn)	nt	nt	40µM*	?
SMILES	NPR1 antag	Luciferase inh	HEK cytotox	NIH3T3 tox
O=C(C[C@@H]1CCNC[C@@H]1Cc1cc(COc2ccccc2)on1)NCc1cccs1	-13%[70.6 µM]	i	?	?
COc1ccc(C(=O)NCCNC(=O)c2ccc(-c3cccc(OC)c3)cc2)cc1	nt	nt	-3%	-23%
COc1cccc(C(=O)Nc2cc(-c3ccccn3)nn2-c2ccccc2)c1	nt	nt	-28%	-33%
O=C(COc1ccc(-c2nnc3n2CCCC3)cc1)Nc1ccccc1	-7%	i	-18%	-5%
O[C@@H]1C[C@@H](c2nc(-c3ccc4c(c3)OCO4)no2)N(CC2CC2)C1	-13%[70.6 µM]	22µM*	?	-27%[174 µM]
COc1cccc(-c2ccc(C(=O)N3CCC4(CCCN(C)C4=O)C3)o2)c1 (stereo not drawn)	-9%	?	?	?
COc1ccc(-c2cc(N3CCC(NC(=O)Cc4ccc(Cl)cc4)CC3)n[nH]2)cc1	-25%	i	?	?

Screening data: PubChem, National Center for Advancing Translational Sciences (NCATS)
